Measured values from the supplement of paper PMC9694430.

What was measured:
Assay in all cases: thermal shift delta Tm vs DMSO control; higher = stronger stabilization (binding)
Details in all cases: 12.5 µM; protein concentration 2 µM
[1] = tested on: LOC_OS01G01410-cb001
Summary of the method: (§1)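 Thermal shift values come from differential scanning fluorimetry on purified rice kinase domains made in E. coli, with melting temperatures obtained from Boltzmann fits. Samples of 19.5 μl held 2 μM kinase, 100 mM potassium phosphate pH 7.5, 150 mM NaCl, 10% glycerol, 5 × SYPRO Orange and compound in DMSO, and were heated from 25°C to 95°C at 0.05°C/s. Each shift is a triplicate mean relative to the DMSO-only protein sample.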

[2] = tested on: LOC_OS01G02750-cb003
Summary of the method: as §1

[3] = tested on: LOC_OS01G10900-cb004
Summary of the method: as §1

[4] = tested on: LOC_OS01G13800-cb001
Summary of the method: as §1

[5] = tested on: LOC_OS01G14860-cb001
Summary of the method: as §1

[6] = tested on: LOC_OS01G21960-cb002
Summary of the method: as §1

[7] = tested on: LOC_OS01G39600-cb002
Summary of the method: as §1

[8] = tested on: LOC_OS01G48390-cb002
Summary of the method: as §1

[9] = tested on: LOC_OS01G51400-cb002
Summary of the method: as §1

[10] = tested on: T1, LOC_OS01G52050-cb004
T1 sequence (whole entry): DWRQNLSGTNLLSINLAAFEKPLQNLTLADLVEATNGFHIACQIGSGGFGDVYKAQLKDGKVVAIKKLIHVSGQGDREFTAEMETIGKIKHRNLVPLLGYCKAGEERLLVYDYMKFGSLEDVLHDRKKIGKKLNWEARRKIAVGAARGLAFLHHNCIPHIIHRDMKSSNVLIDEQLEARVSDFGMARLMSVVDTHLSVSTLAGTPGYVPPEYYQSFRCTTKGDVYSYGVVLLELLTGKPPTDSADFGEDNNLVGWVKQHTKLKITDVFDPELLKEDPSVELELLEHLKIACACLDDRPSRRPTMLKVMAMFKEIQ
Summary of the method: as §1

[11] = tested on: LOC_OS01G57100-cb003
Summary of the method: as §1

[12] = tested on: LOC_OS01G60330-cb001
Summary of the method: as §1

[13] = tested on: LOC_OS01G60700-cb002
Summary of the method: as §1

[14] = tested on: LOC_OS01G63280-cb003
Summary of the method: as §1

[15] = tested on: LOC_OS01G67340-cb003
Summary of the method: as §1

[16] = tested on: LOC_OS01G70970-cb002
Summary of the method: as §1

[17] = tested on: LOC_OS02G07810-cb001
Summary of the method: as §1

[18] = tested on: LOC_OS02G08530-cb003
Summary of the method: as §1

[19] = tested on: LOC_OS02G14120-cb001
Summary of the method: as §1

[20] = tested on: LOC_OS02G17970-cb001
Summary of the method: as §1
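Also: purified Escherichia coli-expressed rice kinase domain construct.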

N#C/C(=C\c1ccc(O)c(O)c1)C(=O)NCc1ccccc1 [AG-490 (Tyrphostin B42)]
thermal shift delta Tm [1]: 2.63 °C | thermal shift delta Tm [2]: 17.9 °C | thermal shift delta Tm [3]: 0.93 °C | thermal shift delta Tm [4]: 1.74 °C | thermal shift delta Tm [5]: 1.27 °C | thermal shift delta Tm [6]: 1.78 °C | thermal shift delta Tm [7]: -0.2 °C | thermal shift delta Tm [8]: 1.08 °C | thermal shift delta Tm [9]: 0.47 °C | thermal shift delta Tm [10]: 0.46 °C | thermal shift delta Tm [11]: 0.3 °C | thermal shift delta Tm [12]: 0.46 °C | thermal shift delta Tm [13]: 1.9 °C | thermal shift delta Tm [14]: 0.34 °C | thermal shift delta Tm [15]: 0.38 °C | thermal shift delta Tm [16]: 0.32 °C | thermal shift delta Tm [17]: 1.89 °C | thermal shift delta Tm [18]: 0.84 °C | thermal shift delta Tm [19]: -0.01 °C | thermal shift delta Tm [20]: 1.7 °C

C[C@@H]1COCCN1c1cc(C2([S@](C)(=N)=O)CC2)nc(-c2cc[nH]c3nccc2-3)n1
thermal shift delta Tm [1]: 0.28 °C | thermal shift delta Tm [2]: 0.13 °C | thermal shift delta Tm [3]: -0.04 °C | thermal shift delta Tm [4]: 0.31 °C | thermal shift delta Tm [5]: -0.19 °C | thermal shift delta Tm [6]: -0.02 °C | thermal shift delta Tm [7]: -0.99 °C | thermal shift delta Tm [8]: -0.04 °C | thermal shift delta Tm [9]: -0.01 °C | thermal shift delta Tm [10]: -0.09 °C | thermal shift delta Tm [11]: 0.97 °C | thermal shift delta Tm [12]: 0.61 °C | thermal shift delta Tm [13]: 0.22 °C | thermal shift delta Tm [14]: -0.13 °C | thermal shift delta Tm [15]: 0.47 °C | thermal shift delta Tm [16]: 0.14 °C | thermal shift delta Tm [17]: 0.56 °C | thermal shift delta Tm [18]: 0.49 °C | thermal shift delta Tm [19]: 0.92 °C | thermal shift delta Tm [20]: 0.47 °C

CCCCCCCCCCCCCCCCn1cc[n+](Cc2ccccc2)c1C
thermal shift delta Tm [1]: -2.01 °C | thermal shift delta Tm [2]: -7.84 °C | thermal shift delta Tm [3]: -4.55 °C | thermal shift delta Tm [4]: -6.34 °C | thermal shift delta Tm [5]: -18.6 °C | thermal shift delta Tm [6]: -3.32 °C | thermal shift delta Tm [7]: -5.39 °C | thermal shift delta Tm [8]: -5.85 °C | thermal shift delta Tm [9]: -9.26 °C | thermal shift delta Tm [10]: -3.57 °C | thermal shift delta Tm [11]: -6.09 °C | thermal shift delta Tm [12]: 0.5 °C | thermal shift delta Tm [13]: -2.72 °C | thermal shift delta Tm [14]: -7.84 °C | thermal shift delta Tm [15]: -1.74 °C | thermal shift delta Tm [16]: -4.15 °C | thermal shift delta Tm [17]: -4.78 °C | thermal shift delta Tm [18]: -0.96 °C | thermal shift delta Tm [19]: -1.51 °C | thermal shift delta Tm [20]: -2.91 °C

COc1cc2ncnc(Nc3ccc(Cl)cc3F)c2cc1OC
thermal shift delta Tm [1]: 0.69 °C | thermal shift delta Tm [2]: 0.81 °C | thermal shift delta Tm [3]: 0.27 °C | thermal shift delta Tm [4]: 0.26 °C | thermal shift delta Tm [5]: 0.32 °C | thermal shift delta Tm [6]: 0.85 °C | thermal shift delta Tm [7]: 1.07 °C | thermal shift delta Tm [8]: 0.9 °C | thermal shift delta Tm [9]: 0.46 °C | thermal shift delta Tm [10]: 0.58 °C | thermal shift delta Tm [11]: 1.2 °C | thermal shift delta Tm [12]: 0.41 °C | thermal shift delta Tm [13]: 1.4 °C | thermal shift delta Tm [14]: 0.51 °C | thermal shift delta Tm [15]: 0.32 °C | thermal shift delta Tm [16]: 0.2 °C | thermal shift delta Tm [17]: 1.32 °C | thermal shift delta Tm [18]: 1.3 °C | thermal shift delta Tm [19]: 4.69 °C | thermal shift delta Tm [20]: 1.1 °C

CNS(=O)(=O)C[C@H]1CC[C@H](N(C)c2[nH]cnc3nccc2-3)CC1 [Oclacitinib]
thermal shift delta Tm [1]: 0.92 °C | thermal shift delta Tm [2]: 1.16 °C | thermal shift delta Tm [3]: 0.3 °C | thermal shift delta Tm [4]: 0.42 °C | thermal shift delta Tm [5]: 2.09 °C | thermal shift delta Tm [6]: 0.79 °C | thermal shift delta Tm [7]: 1.81 °C | thermal shift delta Tm [8]: 2.77 °C | thermal shift delta Tm [9]: 0.26 °C | thermal shift delta Tm [10]: 1.43 °C | thermal shift delta Tm [11]: 1.69 °C | thermal shift delta Tm [12]: 4.38 °C | thermal shift delta Tm [13]: 1.12 °C | thermal shift delta Tm [14]: 2.6 °C | thermal shift delta Tm [15]: 2.18 °C | thermal shift delta Tm [16]: 1.16 °C | thermal shift delta Tm [17]: 0.11 °C | thermal shift delta Tm [18]: 2.49 °C | thermal shift delta Tm [19]: 4.19 °C | thermal shift delta Tm [20]: 1.21 °C

CN1CCN(C2CCN(C(=O)Nc3cc(Oc4ccc(NC(=O)C5(C(=O)Nc6ccc(F)cc6)CC5)c(F)c4)ccn3)CC2)CC1 [Golvatinib (E7050)]
thermal shift delta Tm [1]: -0.03 °C | thermal shift delta Tm [2]: 1.21 °C | thermal shift delta Tm [3]: 0.95 °C | thermal shift delta Tm [4]: 0.07 °C | thermal shift delta Tm [5]: 0.62 °C | thermal shift delta Tm [6]: 0.11 °C | thermal shift delta Tm [7]: 0.93 °C | thermal shift delta Tm [8]: 2.98 °C | thermal shift delta Tm [9]: 0.51 °C | thermal shift delta Tm [10]: 0.09 °C | thermal shift delta Tm [11]: 0.49 °C | thermal shift delta Tm [12]: 0.6 °C | thermal shift delta Tm [13]: 1.6 °C | thermal shift delta Tm [14]: 0.78 °C | thermal shift delta Tm [15]: 0.24 °C | thermal shift delta Tm [16]: 0.6 °C | thermal shift delta Tm [17]: 0.4 °C | thermal shift delta Tm [18]: 0.79 °C | thermal shift delta Tm [19]: 0.6 °C | thermal shift delta Tm [20]: 2.14 °C

COc1ccc(C(=O)Nc2sc3c(c2C(N)=O)CCCC3)cc1OC
thermal shift delta Tm [1]: 0.61 °C | thermal shift delta Tm [2]: 0.58 °C | thermal shift delta Tm [3]: 0.36 °C | thermal shift delta Tm [4]: 0.6 °C | thermal shift delta Tm [5]: 0.19 °C | thermal shift delta Tm [6]: 0.49 °C | thermal shift delta Tm [7]: 0.46 °C | thermal shift delta Tm [8]: 0.85 °C | thermal shift delta Tm [9]: 0.45 °C | thermal shift delta Tm [10]: 1.28 °C | thermal shift delta Tm [11]: 1.3 °C | thermal shift delta Tm [12]: 1.24 °C | thermal shift delta Tm [13]: 1.23 °C | thermal shift delta Tm [14]: 0.62 °C | thermal shift delta Tm [15]: 1.69 °C | thermal shift delta Tm [16]: 0.41 °C | thermal shift delta Tm [17]: 1.01 °C | thermal shift delta Tm [18]: 2.12 °C | thermal shift delta Tm [19]: 2.58 °C | thermal shift delta Tm [20]: 0.27 °C
